According to the antibiotic and cytotoxicity screens of Wong et al. (2023):
Screen size: about 39,000 compounds; about 3,300 (8.5%) were called active. The sample holds actives, similar compounds and a random draw of the others, so the mix is not that of the screen.

Each molecule was assayed on HepG2 (assay: cytotoxicity call (relative viability < 0.9)). Conditions: 10 µM.

Structure (SMILES)	cytotoxicity call
C[C@@H]1CCCCO[C@H](CN(C)Cc2ccc(C(F)(F)F)cc2)[C@H](C)CN([C@H](C)CO)C(=O)c2cc(NS(=O)(=O)c3ccccc3)ccc2O1	inactive
C[C@H]1CN([C@@H](C)CO)C(=O)c2cccc(NS(=O)(=O)c3ccc(F)cc3)c2O[C@@H]1CN(C)S(=O)(=O)c1cccs1	inactive
COCC(=O)N1C[C@@H](C)[C@H](OC)CN(C)C(=O)c2ccc(NC(=O)Nc3ccccc3)cc2OC[C@H]1C	inactive
C[C@@H]1CN([C@@H](C)CO)S(=O)(=O)c2ccc(C#CCN(C)C)cc2O[C@@H]1CN(C)Cc1ccc(F)cc1	inactive
O=c1c(O)cccc2cc(O)c(O)c(O)c12	inactive
Cc1ccc(S(=O)(=O)Nc2cccc3c2O[C@@H](CN(C)Cc2ccc(Oc4ccccc4)cc2)[C@H](C)CN([C@H](C)CO)C3=O)cc1	inactive
C[C@H]1CN([C@@H](C)CO)C(=O)Cc2cc(NS(C)(=O)=O)ccc2O[C@H]1CN(C)C(=O)Nc1ccccc1	inactive
C[C@@H]1O[C@@H](O[C@@H]2CC[C@@]3(C)[C@@H](CC[C@]4(C)[C@@H]3CC=C3[C@@H]5CC(C)(C)CC[C@]5(C(=O)O[C@@H]5O[C@H](CO[C@@H]6O[C@H](CO)[C@@H](O)[C@H](O)[C@H]6O)[C@@H](O)[C@H](O)[C@H]5O)CC[C@]34C)[C@]2(C)CO)[C@H](O)[C@H](O[C@@H]2OC[C@@H](O)[C@H](O)[C@H]2O)[C@H]1O	inactive
C[C@H](CO)N1C[C@H](C)[C@H](CN(C)C(=O)Nc2cccc3ccccc23)OCCCC[C@H](C)Oc2ccc(NS(=O)(=O)c3ccc(Cl)cc3)cc2C1=O	inactive
COc1ccc(NC(=O)Nc2cccc3c2O[C@H](CN(C)Cc2ccc(Cl)c(Cl)c2)[C@@H](C)CN([C@@H](C)CO)C3=O)cc1	inactive
CCOC(=O)c1ccc(N2NC(=O)/C(=C/c3ccc([N+](=O)[O-])o3)C2=O)cc1	inactive
O=C(C[C@H]1C=C[C@@H](NC(=O)CN2CCOCC2)[C@H](CO)O1)NCc1cccc(F)c1	inactive
C[C@H]1CN([C@@H](C)CO)C(=O)c2cccc(NC(=O)Nc3ccc(C(F)(F)F)cc3)c2O[C@@H]1CN(C)C(=O)Nc1ccc(F)cc1	inactive
COc1ccc(NC(=O)Nc2ccc3c(c2)C(=O)N([C@H](C)CO)C[C@@H](C)[C@@H](CN(C)Cc2ccc4c(c2)OCO4)OCCCC[C@@H](C)O3)cc1	active
O=C1CN(S(=O)(=O)Cc2ccccc2)C[C@@H]2[C@H](c3ccc(C#Cc4cccc(F)c4)cc3)[C@@H](CO)N12	inactive
COc1ccc([Si](C)(C)[C@@H]2[C@@H](CCO)O[C@]3(C(=O)N(Cc4ccccc4)c4ccc(N(C=O)c5ccccc5)cc43)[C@H]2C)cc1	active
C[C@@H]1CN([C@H](C)CO)C(=O)c2cc(NS(=O)(=O)c3cccs3)ccc2O[C@H]1CN(C)S(C)(=O)=O	inactive
O=C(C[C@@H]1C[C@@H]2c3cc(NC(=O)C4CCOCC4)ccc3O[C@@H]2[C@H](CO)O1)NCc1ccc2c(c1)OCO2	inactive
C[C@@H]1CN([C@@H](C)CO)C(=O)c2cccc(NC(=O)Nc3ccc(F)cc3)c2O[C@@H]1CN(C)Cc1ccc(Cl)c(Cl)c1	inactive
C[C@H]1CN([C@@H](C)CO)S(=O)(=O)c2ccc(C#Cc3ccncc3)cc2O[C@@H]1CN(C)C(=O)C1CCCCC1	active
C[C@H]1CCCCO[C@H](CN(C)C(=O)Nc2ccc(F)cc2)[C@@H](C)CN([C@@H](C)CO)C(=O)c2cc(NS(=O)(=O)c3ccc(F)cc3)ccc2O1	active
Cc1ccc(S(=O)(=O)N(C)C[C@H]2OCCCC[C@H](C)Oc3ccc(NC(=O)NC4CCCCC4)cc3C(=O)N([C@@H](C)CO)C[C@H]2C)cc1	inactive
COc1ccc(CN(C)C[C@H]2Oc3c(NC(=O)Nc4ccc(C(F)(F)F)cc4)cccc3C(=O)N([C@H](C)CO)C[C@@H]2C)cc1	inactive
CC(=O)O[C@@H]1[C@H](OC(C)=O)N(C(C)=O)C(=O)N1C(C)=O	inactive
C[C@@H]1CN([C@@H](C)CO)C(=O)c2cc(C#Cc3cccc(F)c3)cnc2O[C@@H]1CN(C)Cc1ccccn1	inactive

Structure (SMILES)	cytotoxicity call
O=c1[nH]cnc2nc[nH]c12	inactive
O=C(CS)NCCCCCCNC(=O)[C@@H]1C[C@@H]2C(=O)N3CCC[C@H]3C(=O)N2[C@@H]1c1cccc(OCCO)c1	inactive
O=C1CN(S(=O)(=O)Cc2ccccc2)C[C@@H]2[C@H](c3ccc(C#Cc4ccc(F)cc4)cc3)[C@@H](CO)N12	inactive
Cc1noc(C)c1S(=O)(=O)Nc1ccc2c(c1)C(=O)N([C@H](C)CO)C[C@@H](C)[C@@H](CN(C)S(=O)(=O)c1c(C)noc1C)O2	inactive
N#C[C@H](c1ccccn1)N1CCOCC1	inactive
COCC#Cc1cnc2c(c1)C(=O)N([C@H](C)CO)C[C@H](C)[C@@H](CN(C)C(=O)Nc1ccc(OC)cc1)O2	inactive
C[C@H](CO)N1C[C@H](C)[C@@H](CN(C)Cc2ccc(Cl)c(Cl)c2)OCCCC[C@H](C)Oc2ccc(NC(=O)NC3CCCCC3)cc2C1=O	active
CC(C)NC(=O)Nc1cccc2c1O[C@H](CN(C)S(=O)(=O)c1cccs1)[C@H](C)CN([C@H](C)CO)C2=O	inactive
C[C@@H]1CN([C@H](C)CO)C(=O)c2cc(NC(=O)c3ccccc3)ccc2O[C@@H](C)CCCCO[C@H]1CN(C)S(=O)(=O)c1ccccc1	active
Nc1c[nH]ccc1=O	inactive
C[C@H](CO)N1C[C@H](C)[C@H](CN(C)Cc2ccc(C(=O)Nc3ccccc3N)cc2)Oc2ccc(NC(=O)Cc3cn(C)c4ccccc34)cc2CC1=O	active
O=c1[nH]cc(F)c(=O)[nH]1 [listing 1 of 2 here]	active
C[C@H]1CN([C@@H](C)CO)C(=O)c2cccc(NS(=O)(=O)c3ccc(Cl)cc3)c2O[C@H]1CN(C)Cc1ccc(-c2ccccc2)cc1	inactive
CCCC(=O)Nc1ccc(-c2nc3cc(C(C)C)ccc3o2)cc1	inactive
C[C@H]1CN([C@@H](C)CO)C(=O)c2cccc(NC(=O)Nc3cccc4ccccc34)c2O[C@H]1CN(C)Cc1ccc(-c2ccccc2)cc1	inactive
COc1cc(S(C)(=O)=O)ccc1Nc1nc2ccc(-c3ccc(NC(=O)[C@H](C)c4ccc(F)cc4)cc3)cn2n1	inactive
O=C(/C=C/c1cccc(-c2cn(-c3ccc(C[C@H]4C(=O)O[C@@H](Cc5ccccc5)[C@H]5[C@@H]6C=CCCC=C6CN54)cc3)nn2)c1)NO	inactive
Cc1ccc(S(=O)(=O)N[C@H]2CC[C@@H](CC(=O)NCc3ccc(Cl)c(Cl)c3)O[C@H]2CO)cc1	inactive
O=C(C[C@H]1C=C[C@@H](NC(=O)CN2CCOCC2)[C@H](CO)O1)NCCc1ccncc1	inactive
CC(C)CC#Cc1cnc2c(c1)C(=O)N([C@H](C)CO)C[C@@H](C)[C@@H](CN(C)C(=O)c1ccc3c(c1)OCO3)O2	inactive
C[C@@H]1CN([C@@H](C)CO)C(=O)c2cc(NC(=O)c3ccccc3)ccc2O[C@@H](C)CCCCO[C@H]1CN(C)C(=O)Nc1ccc2c(c1)OCO2	inactive
O=C(C[C@H]1C=C[C@H](NC(=O)CN2CCOCC2)[C@@H](CO)O1)NCCc1ccccc1	inactive
C[C@@H]1CCCCO[C@H](CN(C)C(=O)CCCN(C)C)[C@@H](C)CN([C@@H](C)CO)C(=O)c2cc(NC(=O)Nc3ccc(F)cc3)ccc2O1	inactive
C[C@@H]1CCCCO[C@@H](CN(C)C(=O)Nc2cccc3ccccc23)[C@H](C)CN([C@H](C)CO)C(=O)c2cc(NS(=O)(=O)c3cn(C)cn3)ccc2O1	inactive
Cn1c(C(=O)N2CCCO[C@@H](Cn3cccn3)C2)cc(=O)n(C)c1=O	inactive

Structure (SMILES)	cytotoxicity call
CC12CCC(O)CC1=CCC1C2CCC2(C)C(c3cccnc3)=CCC12 (stereo unspecified)	inactive
C[C@@H]1CN([C@H](C)CO)S(=O)(=O)c2ccc(-c3ccncc3)cc2O[C@H]1CN(C)S(=O)(=O)c1ccccc1F	inactive
O=C(C[C@@H]1CC=CCC[C@@H](Cc2ccc(F)cc2)C(=O)OCCNC1=O)N[C@@H](CO)Cc1ccccc1	inactive
Cc1ccc(S(=O)(=O)N(C)C[C@@H]2OCCCC[C@@H](C)Oc3ccc(NC(=O)Nc4ccccc4)cc3C(=O)N([C@H](C)CO)C[C@H]2C)cc1	inactive
Cc1ccc(S(=O)(=O)N(C)C[C@H]2OCCCC[C@@H](C)Oc3ccc(NC(=O)Nc4ccc5c(c4)OCO5)cc3C(=O)N([C@H](C)CO)C[C@@H]2C)cc1	inactive
O=C1CNCCN1C1CCCC1	inactive
COc1ccc(CN(C)C[C@@H]2OCCCC[C@H](C)Oc3ccc(NS(=O)(=O)c4ccccc4)cc3C(=O)N([C@H](C)CO)C[C@H]2C)cc1	inactive
O=c1[nH]cc(F)c(=O)[nH]1 [listing 2 of 2 here]	active
COc1ccc(CN(C)C[C@@H]2OCCCC[C@H](C)Oc3ccc(NC(=O)Nc4ccc5c(c4)OCO5)cc3C(=O)N([C@H](C)CO)C[C@@H]2C)cc1	inactive
C[C@@H]1CN([C@H](C)CO)C(=O)c2cccc(NS(=O)(=O)c3ccc(F)cc3)c2O[C@H]1CN(C)S(=O)(=O)c1ccccc1	inactive
CN(C)c1ccc(NC(=O)CN)cc1	active
O=C(C[C@@H]1CC[C@@H]2[C@H](COC[C@@H](O)CN2C(=O)Nc2ccc(Cl)c(Cl)c2)O1)NCc1ccc(Cl)c(Cl)c1	inactive
COc1ccc(COCC23Oc4ccccc4[C@H]([C@H]2COC(=O)c2ccccc2)n2c(c4ccccc4c(-c4ccccc4)c2=O)N3C)cc1	active
Cn1c(=O)c2c(nc(NCCN)n2C)n(C)c1=O	inactive
C[C@@H]1CN([C@@H](C)CO)C(=O)c2cccc(NS(=O)(=O)c3ccccc3)c2O[C@H]1CN(C)Cc1ccncc1	inactive
C[C@H](CO)N1C[C@H](C)[C@H](CN(C)S(=O)(=O)c2cccs2)OCCCC[C@H](C)Oc2ccc(NS(=O)(=O)c3cn(C)cn3)cc2C1=O	inactive
C[C@@H]1CN([C@@H](C)CO)C(=O)c2cc(NC(=O)Cn3cnnn3)ccc2O[C@H]1CN(C)Cc1ccc2c(c1)OCO2	inactive
Cc1ccc(N2CC[C@@H](CN)C2)cc1	inactive
C[C@H](CO)N1C[C@H](C)[C@@H](CN(C)Cc2ccc(Cl)c(Cl)c2)Oc2ccc(NC(=O)Cn3cnnn3)cc2C1=O	inactive
C[C@H](CO)N1C[C@H](C)[C@@H](CN(C)CC2CCCCC2)OCCCC[C@H](C)Oc2ccc(NC(=O)Nc3ccc(F)cc3)cc2C1=O	active
CC(C)CN1C(=O)[C@@]2(c3ccc([N+](=O)[O-])cc3)CC(=O)N(CC34CC5CC(CC(C5)C3)C4)[C@@H]2c2ccc(CO)cc21	inactive
COC(=O)C[C@@H]1CC[C@@H]2[C@H](COC[C@H](O)CN2S(=O)(=O)c2ccccc2C)O1	inactive
COc1ccc(CN(C)C[C@@H]2Oc3ccc(NS(=O)(=O)c4cn(C)cn4)cc3C(=O)N([C@@H](C)CO)C[C@@H]2C)cc1	inactive
